What all share (format): functional
Assay [1] deals with Plasmodium falciparum. In words: GSK_TCMDC: Inhibition of Plasmodium falciparum 3D7 in whole red blood cells, using parasite LDH activity as an index of growth. Test compounds present at 2uM.
The subject of assay [2] is Plasmodium falciparum. In words: GSK_TCMDC: Inhibition of Plasmodium falciparum Dd2 in whole red blood cells, using parasite LDH activity as an index of growth. Test compounds present at 2uM.
The next assay concerns HepG2. In words: GSK_TCMDC: Percent inhibition of human HepG2 cell line. Test compounds present at 10uM.

The structures appear in SMILES notation.

What is called Inhibition is the share of the control response that was lost under treatment. A lower Inhibition goes with a weak effect. Consider `CN1CCC(Oc2ccc(CN3CC[C@H](NC(=O)c4cccc(C#N)c4)C3)c3ccccc23)C1.O=C(O)C(F)(F)F` (stereo not given in full), for which the Inhibition in the assay with Plasmodium falciparum [1] turned out to be 97%; with Plasmodium falciparum [2], 30%; in the assay with HepG2 it was 10%.
For `O=C(O)C(F)(F)F.O=C1CCCN1CCCNCc1ccc(-c2ccc(-c3nc4cc(C(F)(F)F)ccc4[nH]3)cc2)cc1`, in that order: 100%, 98% and 10%.
The like results for `CC(C)(C)c1ccc2[nH]c(-c3ccc(/C=C/C(=O)NCc4ccc(Cl)c(Cl)c4)cc3)nc2c1` were, in that order, 97%, 17% and 41%.
For `Cc1cc(N[C@@H](Cc2ccccc2)C(=O)NCCc2ccccc2)nc(NCCc2cccs2)n1.O=C(O)C(F)(F)F`, in that order: 99%, 84% and 12%.
Take `Cc1nnc(Sc2ncnc3scc(-c4ccc(F)cc4)c23)s1`: the values for the Inhibition with Plasmodium falciparum [1], in the assay on Plasmodium falciparum [2] and with HepG2 were 99%, 50% and 13%, respectively.
For `Cc1nc2ccc(NC(=O)c3cc(S(=O)(=O)N(C)C)ccc3Cl)cc2s1`, in that order: 91%, 77% and 20%.
With `CCCCCCNC(=O)C1Cc2c([nH]c3ccc(C)cc23)C2(CCN(Cc3ccccc3)CC2)N1` (stereo not given), the Inhibition with Plasmodium falciparum [1] stood at 84%; with Plasmodium falciparum [2] it was 25%; in the assay with HepG2, 25%.
Consider `COc1cccc(NC(=O)CSc2nc(-c3ccccc3Cl)ns2)c1`, for which the Inhibition came to 99% in the assay with Plasmodium falciparum [1], 100% with Plasmodium falciparum [2] and 7% with HepG2.
For `CCCCc1cc(=O)oc2cc(C)cc(OCc3ccccc3F)c12`, in that order: 92%, 78% and 8%.
For `CCOC(=O)c1cc2c(CCN3C(=O)c4ccccc4C3=O)cn(C)c2cc1-c1ccncc1`, in that order: 100%, 90% and 99%.
`CC(C)(C)c1ccc(-c2cc(C(=O)N[C@@H](CO)C(=O)O)on2)cc1.CC(C)(C)c1ccc(-c2nocc2C(=O)N[C@@H](CO)C(=O)O)cc1`: the Inhibition with Plasmodium falciparum [1] was found to be 87%; with Plasmodium falciparum [2], 0%; in the assay with HepG2, 1%.
As to `Cc1cc(N2CCCCC2)nc2ccc(NC(=O)c3cccc([N+](=O)[O-])c3)cc12`, the Inhibition is on record as 95% in the assay on Plasmodium falciparum [1], 99% with Plasmodium falciparum [2] and 9% with HepG2.
The like results for `COCCN(C)c1ccc(C(=O)Nc2ccccc2)cc1NS(=O)(=O)Cc1ccccc1.O=C(O)C(F)(F)F` were, in that order, 92%, 47% and 2%.
For the compound `O=C(NCC1CCC(C(=O)NCCN2CCCCC2)CC1)c1ccc(O)c(-c2ccc(Cl)c(Cl)c2)c1` (stereo not given), the Inhibition with Plasmodium falciparum [1] is recorded as 91%; with Plasmodium falciparum [2] it was 22%; in the assay on HepG2 it was 0%.
For `COc1ccc2nccc(NC(=O)N3CCC(NCCOc4cc(F)cc(F)c4)CC3)c2n1.O=C(O)C(=O)O`, in that order: 86%, 38% and 14%.
The like results for `N#Cc1c(N2CCN(c3ccc(F)cc3)CC2)nc(N)c2c(N)nc3c(c12)CC(=O)N3C1CC1` were, in that order, 95%, 82% and 2%.
Take `Cc1cc(Nc2ccc3ccccc3c2)n2ncnc2n1`: the Inhibition with Plasmodium falciparum [1] is 96%; with Plasmodium falciparum [2] it was 95%; in the assay on HepG2, 11%.
The like results for `COc1cc(NC(=O)Nc2cc(C)nc3ccccc23)cc(OC)c1` were, in that order, 100%, 57% and 5%.
For `CC(C)=C(C(=O)OCc1ccccc1)N1C(=O)[C@@H](NC(c2ccccc2)(c2ccccc2)c2ccccc2)[C@H]1[S+]([O-])CC(=O)OC(C)(C)C` (stereo not given in full), in that order: 92%, 78% and 0%.
With `COc1ccc2nccc([C@@H](O)CN3CCC(NC(=O)c4cc5cccnc5[nH]4)CC3)c2c1.Cl`, the Inhibition in the assay on Plasmodium falciparum [1] is recorded as 94%; in the assay on Plasmodium falciparum [2], 6%; in the assay on HepG2 it was 0%.
Turning to `CC1(C)[C@H]2CC[C@@H](CNc3nc(NCCc4c[nH]cn4)nc(Nc4ccc5c(c4)OCO5)n3)[C@@H]1C2`, the Inhibition was determined as 100% in the assay on Plasmodium falciparum [1], 88% in the assay on Plasmodium falciparum [2] and 3% in the assay on HepG2.
For `NCC1CCCN1Cc1ccc(-c2ccc(-c3nc4ccccc4[nH]3)s2)cc1.O=C(O)C(F)(F)F` (stereo not given), in that order: 98%, 97% and 17%.
On to `O=C(NCCCCN1CCC(c2ccc3c(c2OCc2ccncc2)CCCC3)CC1)c1ccc(NC(=O)c2ccc(Cl)cc2)cc1`, for which the Inhibition was 100% in the assay on Plasmodium falciparum [1], 99% in the assay on Plasmodium falciparum [2] and 62% in the assay with HepG2.
The like results for `CC(C)C[C@H](NC(=O)c1cccc(F)c1)C(=O)N[C@H](/C=N/NC(=O)c1ccccc1)CCc1ccccc1` were, in that order, 93%, 71% and 0%.
For `Fc1ccc(C=NNc2nc3ccccc3[nH]2)cc1`, in that order: 98%, 58% and 0%.
The like results for `CC(C)C(C(=O)Nc1ccc(S(=O)(=O)N(C)C)cc1)c1ccc(Cl)cc1` (stereo not given) were, in that order, 100%, 98% and 27%.
In the case of `O=C(N[C@@H](CC1CCCCC1)C(=O)NCCN1CCOCC1)c1ccc(O)c(-c2ccc(Cl)c(Cl)c2)c1`, the Inhibition in the assay on Plasmodium falciparum [1] is listed as 97%; in the assay on Plasmodium falciparum [2], 99%; in the assay with HepG2 it was 0%.
Regarding `O=C(Nc1ccc2c(c1)CCC2)c1ccc(N2CCN(c3ccncc3)CC2)cn1.O=C(O)C(F)(F)F`, the Inhibition is recorded as 99% with Plasmodium falciparum [1], 58% in the assay with Plasmodium falciparum [2] and 56% in the assay with HepG2.
Consider `O=C(NCCc1cccc(F)c1)c1ccc(N2CCN(c3ccncc3)CC2)cn1.O=C(O)C(F)(F)F`, for which the Inhibition was 94% in the assay with Plasmodium falciparum [1], 7% in the assay with Plasmodium falciparum [2] and 4% with HepG2.
As to `N#Cc1cnc2cc(-c3cnc(CNCCN4CCOCC4)s3)ccc2c1Nc1ccc(Oc2ccccc2)cc1`, the values for the Inhibition in the assay with Plasmodium falciparum [1], in the assay on Plasmodium falciparum [2] and with HepG2 were 97%, 83% and 30%, respectively.
The like results for `Cc1cc2c3c(N)nc(N)nc3ccc2n1C(C)C` were, in that order, 93%, 0% and 70%.
For `FC(F)(F)c1cccc(C=NNc2nc3ccccc3[nH]2)c1`, in that order: 100%, 99% and 1%.
As for `COc1ccc(CN2CCC(CNCc3cccc(-c4ccccc4)c3)CC2)cc1.O=C(O)C(F)(F)F`, the Inhibition is 100% in the assay on Plasmodium falciparum [1], 92% in the assay on Plasmodium falciparum [2] and 96% in the assay with HepG2.
Regarding `O=C(Nc1cccc(C(F)(F)F)c1)c1ccc(S(=O)(=O)NC2CCN(CC3CCCCC3)CC2)cc1.O=C(O)C(F)(F)F`, the Inhibition with Plasmodium falciparum [1] was determined as 83%; in the assay with Plasmodium falciparum [2], 0%; in the assay on HepG2, 25%.
For `Cc1cccc2nc(-c3ccc(-c4ccc(CN5CCN(c6ccncc6)CC5)cc4)cc3)[nH]c12.O=C(O)C(F)(F)F`, in that order: 100%, 100% and 98%.
For `CC1(C)N=C(N)N=C(N)N1c1cccc(I)c1.Cl`, in that order: 95%, 85% and 68%.
In the case of `O=C(O)C(F)(F)F.c1cc(CNCc2ccc3c(c2)OCO3)cc(-c2cccc(CNc3ccc4ncccc4c3)c2)c1`, the figures for the Inhibition in the assay on Plasmodium falciparum [1], in the assay on Plasmodium falciparum [2] and in the assay with HepG2 were 98%, 27% and 18%, respectively.
For `CN1CCC(c2cc3c(cc2Br)CCN3C(=O)Nc2ccc(-c3ccncc3)c(Cl)c2)CC1`, the Inhibition in the assay on Plasmodium falciparum [1] is recorded as 91%; with Plasmodium falciparum [2], 0%; with HepG2, 26%.
For `COCn1ccc2c3c(N)nc(N)nc3ccc21`, in that order: 88%, 1% and 63%.
For `Cl.Oc1cccc(Nc2ccnc3cc(-c4ccncc4)ccc23)c1`, in that order: 100%, 99% and 8%.
The like results for `O=C(Cn1c(CCc2cccc(F)c2F)nc(=O)c2ccccc21)N(CCN1CCCC1)Cc1ccc(-c2ccc(C(F)(F)F)cc2)cc1.O=C(O)C(O)C(O)C(=O)O` were, in that order, 100%, 37% and 63%.
As for `CC(C)(C)c1ccc2[nH]c(-c3ccc(C(=O)NC4CCN(Cc5ccccc5)CC4)s3)nc2c1`, the values for the Inhibition in the assay on Plasmodium falciparum [1], in the assay on Plasmodium falciparum [2] and in the assay with HepG2 were 91%, 42% and 24%, respectively.
For `O=C(NC1CCN(c2ccnc3cc(Cl)ccc23)C1)c1ccccc1F.O=C(O)C(F)(F)F` (stereo not given), in that order: 100%, 71% and 8%.
For `CN1CCN(CCCNCc2cccc(-c3ccc(CNCCc4ccccc4)cc3)c2)CC1.O=C(O)C(F)(F)F`, in that order: 100%, 20% and 36%.
For `CCc1ccc(C2CCN(CCCCNC(=O)c3ccc(NC(=O)c4ccc(Cl)cc4)cc3)CC2)c(OCCO)c1`, in that order: 98%, 100% and 94%.
Consider `CC(C)Oc1ccc(C=CC(=O)Nc2noc3ccccc23)cc1`, for which the Inhibition with Plasmodium falciparum [1] was 96%; in the assay with Plasmodium falciparum [2], 95%; in the assay with HepG2 it was 2%.
Regarding `COc1ccc(C=Cc2cc(=N)c3ccccc3[nH]2)cc1Br`, the Inhibition with Plasmodium falciparum [1] is recorded as 100%; in the assay with Plasmodium falciparum [2], 88%; in the assay on HepG2, 55%.
As for `Cn1cncc1C(=O)Nc1cccc(-c2cccc(-c3nc4cc(F)ccc4[nH]3)c2)c1`, the Inhibition was 100% in the assay on Plasmodium falciparum [1], 45% in the assay with Plasmodium falciparum [2] and 16% in the assay with HepG2.
The like results for `COc1cc(CCN(C)Cc2ccc(OC)c(OC)c2)ccc1NC(=O)c1cccc2c(O)c3cccc(F)c3nc12` were, in that order, 100%, 26% and 14%.
The like results for `Cc1ccc(NC(=O)c2cccc(C#N)c2)cc1-c1ccc(C(=O)Nc2ccncc2)cc1` were, in that order, 94%, 64% and 38%.
For `CC(Cl)=CCc1c(C)nc2c(ccc3ccccc32)c1O`, in that order: 96%, 96% and 24%.
With `COc1cccc(CNC(=O)c2cc(CNCc3ccccc3)ccc2-c2cccc(CNCc3ccc(-c4ccccc4)cc3)c2)c1.O=C(O)C(F)(F)F`, the values for the Inhibition with Plasmodium falciparum [1], with Plasmodium falciparum [2] and with HepG2 were 95%, 15% and 22%, respectively.
In the case of `Cc1nnsc1C(=O)Nc1cccc(-c2ccc(-c3nc4cc(F)ccc4[nH]3)cc2)c1`, the Inhibition in the assay with Plasmodium falciparum [1] came to 100%; in the assay on Plasmodium falciparum [2], 89%; in the assay with HepG2 it was 51%.
For `CC(C)(Oc1c(C2CCN(CCCCNC(=O)c3ccc(-c4ccc(C#N)cc4)cc3)CC2)ccc2c1CCCC2)C(N)=O`, the Inhibition with Plasmodium falciparum [1] came out at 100%; with Plasmodium falciparum [2], 82%; in the assay with HepG2, 34%.
For `CCOC(=O)c1ccc(NC(=O)N[C@@H](Cc2ccccc2)C(=O)NC2CCN(Cc3ccc(O)c(OC)c3)C2)cc1` (stereo not given in full), in that order: 88%, 0% and 0%.
The like results for `Nc1cccc(CNCc2ccc(-c3ccc(-c4nc5cc(F)ccc5[nH]4)s3)cc2)c1.O=C(O)C(F)(F)F` were, in that order, 100%, 93% and 12%.
The like results for `CC(CN(C)C)C(=O)Nc1ccc(-c2cccc(-c3nc4ccccc4[nH]3)c2)cc1` (stereo not given) were, in that order, 99%, 57% and 68%.
Regarding `CN1CCN(c2nsc3ccc(-c4ccc(OCCN5CCCC5)cc4)cc23)CC1.O=C(O)C(F)(F)F`, the Inhibition is 100% in the assay on Plasmodium falciparum [1], 99% with Plasmodium falciparum [2] and 57% with HepG2.
On to `Nc1cccc(CNCc2cccc(-c3cccc(-c4nc5ccccc5[nH]4)c3)c2)c1.O=C(O)C(F)(F)F`, for which the Inhibition is given as 100% in the assay with Plasmodium falciparum [1], 84% with Plasmodium falciparum [2] and 1% in the assay on HepG2.
For `COC(=O)c1ccc(CN2CCC(N(Cc3cccc(Oc4ccccc4)c3)S(=O)(=O)c3ccc(NC(C)=O)cc3)CC2)cc1`, in that order: 82%, 86% and 0%.
